Among the data in PubChem BioAssay (NCI) are growth values, retold here.

Test systems include SR leukemia; RPMI-8226 leukemia; OVCAR-8 ovarian; OVCAR-5 ovarian; OVCAR-4 ovarian; SK-OV-3 ovarian; IGROV1 ovarian; OVCAR-3 ovarian; HS 578T breast; NCI/ADR-RES ovarian; T-47D breast; BT-549 breast; MDA-MB-435 melanoma; SW-620 colon; MCF7 breast; HCT-116 colon; HCC-2998 colon; KM12 colon.
Common to all, as to assay: NCI-60 one-dose screen, 48 h (100 = growth as untreated, 0 = no growth, -100 = all killed)
Conditions in all cases: 10 µM unless noted

Compounds without any hit were thinned out: in the full panel of roughly 83,000, 20% have a hit.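 The test compound was applied at a single concentration to cells in 96-well plates for 48 hours, and percent growth was recorded.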 Unmarked numbers belong to inactive results. Activity calls are given as the source filed them. The calls were made as follows: active = growth percent below 10; inactive = the rest.

Take `Cn1cc(-c2nc3c(F)cc4[nH]ncc4c3c3c2CCCC3)c(C(F)(F)F)n1`: the growth is -30.9% (active) with SR leukemia; -5.82% (active) in the experiment on RPMI-8226 leukemia; 39.4% with OVCAR-8 ovarian; 65% in the experiment on OVCAR-5 ovarian; 73.8% with OVCAR-4 ovarian; 14.1% in the experiment on SK-OV-3 ovarian. Further, the growth in the experiment with IGROV1 ovarian is 24%; in the experiment with OVCAR-3 ovarian, 55.2%; with HS 578T breast it was 18%; with NCI/ADR-RES ovarian it was 60.2%; in the experiment on T-47D breast it was 39.9%; with BT-549 breast, 4.21% (active). The growth with MDA-MB-435 melanoma was 14%; with SW-620 colon, 18.6%; in the experiment on MCF7 breast it was 24.6%; in the experiment with HCT-116 colon, 15.1%; with HCC-2998 colon, 65.3%; in the experiment with KM12 colon, 24.2%.
For `O=C1C(Cl)=C(Nc2ccccc2)C(=O)c2ccccc21`, the growth in the experiment on SR leukemia is -21% (active); in the experiment with RPMI-8226 leukemia, -7.02% (active); with OVCAR-8 ovarian it was -32.1% (active); in the experiment with OVCAR-5 ovarian it was 75.7%; in the experiment with OVCAR-4 ovarian, -96.9% (active); with SK-OV-3 ovarian, 75.1%. The growth in the experiment on IGROV1 ovarian is -77.6% (active); with OVCAR-3 ovarian, -96.7% (active); in the experiment with HS 578T breast, 54%; in the experiment with NCI/ADR-RES ovarian, -15.2% (active); with T-47D breast it was -2.5% (active); in the experiment on BT-549 breast it was -94.7% (active). The growth with MDA-MB-435 melanoma is -97.7% (active); with SW-620 colon, -72% (active); in the experiment with MCF7 breast, -58% (active); in the experiment with HCT-116 colon, -96.2% (active); with HCC-2998 colon, -15.6% (active); in the experiment with KM12 colon it was 46.9%.
As for `C=CCn1cc(-c2nc3ccccc3s2)c2cc(-c3ccc4c5c(cccc35)C(=O)N(CCO)C4=O)ccc21`, the growth is 104% with SR leukemia; 99.3% in the experiment on RPMI-8226 leukemia; 91.2% in the experiment with OVCAR-8 ovarian; 92.9% with OVCAR-5 ovarian; 99.6% with OVCAR-4 ovarian; 107% in the experiment on SK-OV-3 ovarian. The growth with IGROV1 ovarian was 77.7%; with OVCAR-3 ovarian, 105%; with HS 578T breast, 104%; with NCI/ADR-RES ovarian, 98.3%; with T-47D breast it was 78.1%; in the experiment on BT-549 breast, 99.4%. Further, the growth in the experiment with MDA-MB-435 melanoma is 109%; with SW-620 colon, 98.9%; in the experiment on MCF7 breast it was 80.2%; with HCT-116 colon, 96.7%; in the experiment on HCC-2998 colon, 101%; in the experiment with KM12 colon it was 105%.
Regarding `COC(=O)/C=C1/SC(=NCc2ccccc2)N(CCc2c[nH]c3ccccc23)C1=O`, the growth is 29.8% in the experiment with SR leukemia; 52.4% in the experiment on RPMI-8226 leukemia; 67.6% in the experiment on OVCAR-8 ovarian; 110% in the experiment on OVCAR-5 ovarian; 78.1% with OVCAR-4 ovarian; 111% with SK-OV-3 ovarian. Also, the growth is 92.1% with IGROV1 ovarian; 79.1% with OVCAR-3 ovarian; 79.7% in the experiment with HS 578T breast; 80.6% in the experiment on NCI/ADR-RES ovarian; 53.5% in the experiment with T-47D breast; 66.9% in the experiment on BT-549 breast. For the same compound, the growth is 72.3% with MDA-MB-435 melanoma; 72% with SW-620 colon; 48.4% in the experiment on MCF7 breast; 53.6% with HCT-116 colon; 99.8% in the experiment on HCC-2998 colon; 70.4% with KM12 colon.
`Cc1cc(NCCCNc2ccnc3cc(Cl)ccc23)nc(Nc2ccc(C(=O)N3CCCCC3)cc2)n1`: the growth in the experiment on SR leukemia was -31.8% (active); in the experiment on RPMI-8226 leukemia it was -11.1% (active); in the experiment with OVCAR-8 ovarian, 25.4%; in the experiment on OVCAR-5 ovarian, 71.6%; with OVCAR-4 ovarian, 39.5%; in the experiment with SK-OV-3 ovarian it was 96.8%. Besides, the growth is 46.3% in the experiment on IGROV1 ovarian; 18.8% in the experiment on OVCAR-3 ovarian; 85.3% with HS 578T breast; 75.6% in the experiment with NCI/ADR-RES ovarian; -32.8% (active) with T-47D breast; 69.8% in the experiment on BT-549 breast. Besides, the growth with MDA-MB-435 melanoma is -72.5% (active); with SW-620 colon it was -0.272% (active); in the experiment on MCF7 breast, 6.95% (active); in the experiment on HCT-116 colon, -38.3% (active); in the experiment with HCC-2998 colon it was 0.124% (active); with KM12 colon, 26.1%.
Turning to `COc1c2c(cc3c1C(=O)N[C@@H]1[C@@H](O)[C@@H](O)[C@H](O)C[C@@H]31)OCCO2`, the growth with SR leukemia was 92.1%; with RPMI-8226 leukemia it was 102%; in the experiment on OVCAR-8 ovarian, 100%; with OVCAR-5 ovarian, 105%; with OVCAR-4 ovarian it was 105%; with SK-OV-3 ovarian, 98.6%. The growth in the experiment with IGROV1 ovarian was 109%; with OVCAR-3 ovarian it was 104%; in the experiment on HS 578T breast it was 96.2%; in the experiment on NCI/ADR-RES ovarian it was 113%; in the experiment on T-47D breast, 84.9%; with BT-549 breast, 99.5%. The growth in the experiment on MDA-MB-435 melanoma was 108%; with SW-620 colon, 104%; in the experiment on MCF7 breast it was 93.9%; in the experiment on HCT-116 colon, 102%; in the experiment with HCC-2998 colon it was 106%; in the experiment with KM12 colon, 99.1%.
Turning to `COc1ccc(Oc2ccc(/C=C/C(=O)c3cc4ccccc4oc3=O)cc2)cc1`, the growth in the experiment with SR leukemia was 80.9%; in the experiment on RPMI-8226 leukemia it was 59.6%; in the experiment on OVCAR-8 ovarian, 93.5%; with OVCAR-5 ovarian, 112%; in the experiment on OVCAR-4 ovarian, 80.7%; in the experiment with SK-OV-3 ovarian it was 92.4%. For the same compound, the growth was 70.1% in the experiment on IGROV1 ovarian; 107% in the experiment on OVCAR-3 ovarian; 101% with HS 578T breast; 85.6% in the experiment with NCI/ADR-RES ovarian; 84.6% with T-47D breast; 81% with BT-549 breast. The growth with MDA-MB-435 melanoma was 89.3%; with SW-620 colon, 103%; in the experiment on MCF7 breast, 25.9%; in the experiment on HCT-116 colon, 56.6%; in the experiment with HCC-2998 colon, 108%; in the experiment on KM12 colon, 85.9%.
Turning to `CCOC(=O)c1ccc[nH]1`, the growth with SR leukemia is 94.8%; in the experiment on RPMI-8226 leukemia it was 90.5%; with OVCAR-8 ovarian it was 95.9%; in the experiment on OVCAR-5 ovarian it was 78.9%; with OVCAR-4 ovarian it was 95.5%; with SK-OV-3 ovarian, 108%. The growth in the experiment on IGROV1 ovarian was 90.6%; in the experiment on OVCAR-3 ovarian, 115%; with HS 578T breast, 95%; in the experiment with NCI/ADR-RES ovarian, 95.2%; with T-47D breast it was 93.3%; with BT-549 breast, 77.5%. In addition, the growth with MDA-MB-435 melanoma was 105%; in the experiment on SW-620 colon, 113%; in the experiment with MCF7 breast, 92.6%; in the experiment on HCT-116 colon, 94.5%; with HCC-2998 colon it was 88.1%; in the experiment with KM12 colon, 108%.
